AC50 and outcome data for twelve compounds are collected here from PubChem BioAssay (EPA / NIEHS).

Experiment [1] is described as follows: TAMU_HCS_1.5hr_SingleDonor1434_Cytotoxicity: Cytotoxicity Assessment using High-content Screening (HCS) Fluorescent Imaging for the Texas A&M University (TAMU) 1.5-hr Human Induced Pluripotent Stem Cell (iPSC)-derived Cardiotoxicity Assay (AID 2284234). In a few lines:
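Human iPSC-derived cardiomyocytes dosed at 0.2, 1, 10, 100 uM final (0.5% DMSO) for 90 min at 37 C. Hoechst 33342-stained nuclei counted by 10x high-content imaging; POD is EC10, a 10% drop in total cell count versus DMSO.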

A short description of experiment [2]: TAMU_PeakParms_SingleDonor1434_QT: Texas A&M University (TAMU) 1.5-hr Human Induced Pluripotent Stem Cell (iPSC)-derived Cardiomyocytes Calcium (Ca+2) Flux Assay for Cardiotoxicity: QT (decay-rise ratio) (AID 2284235). In a few lines: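 iPSC-derived cardiomyocytes (single donor 1434) dosed at 0.2, 1, 10, 100 uM final in 0.5% DMSO, 90 min at 37C. Ca2+ flux fluorescence decay/rise ratio; EC05 (5% increase versus DMSO) as POD, excluding beat-arrest and severe-notch data.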

Experiment [3] is described as follows: CCTE_Mundy_HCI_Cortical_NOG_BPCount: CCTE's Neurite Outgrowth Assay in rat cortical cells for Branch Point Count, Mundy Lab (AID 2284237; active means hit-call score of the fitted dose curve at least 0.9, where 1 is the maximum; inactive means score below 0.9). Summed up: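 Measured 50.33 h after dosing, this morphology endpoint uses rat primary cortical cultures labelled for betaIII-tubulin. Branch points are quantified by high-content imaging, with DMSO as negative control and baseline.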

The nature of experiment [4]: CCTE_Mundy_HCI_hNP1_Casp3_7: CCTE's Caspase-Glo 3/7 Assay in human neuroprogenitor cells for Apoptosis, Mundy Lab (AID 2284240; active means hit-call score of the fitted dose curve at least 0.9, where 1 is the maximum; inactive means score below 0.9). In a few lines: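 Apoptosis is scored by activated caspase-3/7 luminescence in WA09-derived neural progenitor cells, measured 26.5 h after chemical dosing. Values represent gain of signal relative to DMSO vehicle.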
Experiment [5] in a line: CCTE_Mundy_HCI_hNP1_CellTiter: CCTE's Cell Titer-Glo 2 Assay in human neuroprogenitor cells for Viability, Mundy Lab (AID 2284241). In a few lines:
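Human neural progenitor cells (hNP1, WA09-derived) were plated on poly-L-ornithine/laminin and grown 40 to 44 hours at 37 °C, 5% CO2 before chemical addition. Twenty-four hours later, ATP was measured by CellTiter-Glo luminescence; loss of signal versus DMSO indicates reduced viability.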

Experiment [6] is described as follows: IUF_NPC2c_oligodendrocyte_migration_120hr: Leibniz Research Institute for Environmental Medicine (IUF) 120-hour Neural Progenitor Cell Migration Assay for Oligodendrocyte Migration (NPC2c) (AID 2284297; active means hit-call score of the fitted dose curve at least 0.9, where 1 is the maximum; inactive means score below 0.9;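 further: O4-positive oligodendrocyte migration distance divided by radial glia migration distance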). Summed up:
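Human fetal neural progenitor spheres (0.3 mm) are plated on poly-D-lysine/laminin in N2 differentiation medium and exposed for 120 h, with half-medium renewal at day 3. Oligodendrocyte (O4+) migration distance comes from ICC imaging, normalised to radial glia migration.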

Experiment [7] is described as follows: IUF_NPC2a_radial_glia_migration_120hr: Leibniz Research Institute for Environmental Medicine (IUF) 120-hour Neural Progenitor Cell Migration Assay for Radial Glia Migration (NPC2a) (AID 2284298; active means hit-call score of the fitted dose curve at least 0.9, where 1 is the maximum; inactive means score below 0.9). Summed up: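 Human fetal-cortex neural progenitor spheres (0.3 mm) plated on poly-D-lysine/laminin in N2 differentiation medium, exposed 120 h at 37C with half-medium renewal at day 3. Radial glia migration distance (um) measured from Hoechst-stained nuclei images; DMSO baseline.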

A short description of experiment [8]: IUF_NPC2a_radial_glia_migration_72hr: Leibniz Research Institute for Environmental Medicine (IUF) 72-hour Neural Progenitor Cell Migration Assay for Radial Glia Migration (NPC2a) (AID 2284299; active means hit-call score of the fitted dose curve at least 0.9, where 1 is the maximum; inactive means score below 0.9). Summed up:
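Migration out of plated human neural progenitor spheres is scored at 72 h as the distance in um from the sphere core edge to the edge of the migration area. Values are the mean of four manual measurements per well, normalised to DMSO.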

Experiment [9] is described as follows: IUF_NPC2b_neuronal_migration_120hr: Leibniz Research Institute for Environmental Medicine (IUF) 120-hour Neural Progenitor Cell Migration Assay for Neuron Migration (NPC2b) (AID 2284300; active means hit-call score of the fitted dose curve at least 0.9, where 1 is the maximum; inactive means score below 0.9). In a few lines:
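0.3 mm hNPC spheres on poly-D-lysine/laminin in N2 differentiation medium exposed 120 h, half-medium refresh day 3; 7 concentrations, DMSO max 0.1%. Neuron (TUBB3) distance from sphere core by ICC imaging, normalised to radial glia migration.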

A short description of experiment [10]: IUF_NPC3_neuronal_differentiation_120hr: Leibniz Research Institute for Environmental Medicine (IUF) 120-hour Neuronal Differentiation Assay (NPC3) (AID 2284301; active means hit-call score of the fitted dose curve at least 0.9, where 1 is the maximum; inactive means score below 0.9). In a few lines: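 Single 0.3 mm neurospheres from human fetal cortex were plated in differentiation medium containing test compound. Medium was half-replaced on day 3. After 120 h cells were fixed, immunostained and imaged, and neuronal fraction was scored against DMSO control.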

Experiment [11] can be described thus: IUF_NPC4_neurite_length_120hr: Leibniz Research Institute for Environmental Medicine (IUF) 120-hour Neuronal Morphology Assay for Neurite Length (NPC4) (AID 2284302; active means hit-call score of the fitted dose curve at least 0.9, where 1 is the maximum; inactive means score below 0.9). In a few lines:
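Read-out is mean neurite length in µm of TUBB3-positive neurons, skeletonized from high-content fluorescence images after 120 h. Single 0.3 mm primary human neural progenitor spheres differentiated on poly-D-lysine/laminin under continuous compound exposure; DMSO was baseline.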

The nature of experiment [12]: IUF_NPC2-5_cytotoxicity_72hr: Cytotoxicity Assessment at 72 hours in the Leibniz Research Institute for Environmental Medicine (IUF) Neural Progenitor Cell Migration and Differentiation Assay for Cytotoxicity (NPC2-5) (AID 2284306).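 Further: LDH release into supernatant measured by resorufin fluorescence marking membrane damage.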 In a few lines: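 Membrane integrity loss was scored from fluorescence (RFU) of resorufin generated by LDH in culture supernatant, 72 h after dosing. Differentiating human progenitor spheres received seven serial compound concentrations alongside a solvent control.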

Experiment [13] can be described thus: IUF_NPC2-5_cytotoxicity_120hr: Cytotoxicity Assessment at 120 hours in the Leibniz Research Institute for Environmental Medicine (IUF) Neural Progenitor Cell Migration and Differentiation Assay (NPC2-5) (AID 2284307). In a few lines:
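Human fetal (GW 16-19) neural progenitor spheres (0.3 mm) plated on poly-D-lysine/laminin in N2 differentiation medium, exposed 120 h with half-medium renewal at day 3; 7 concentrations plus solvent control, DMSO ≤0.1%. LDH release in supernatant read by resorufin fluorescence.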

Experiment [14] is described as follows: IUF_NPC2-5_cell_number_120hr: Cell Number Assessment at 120 hours in the Leibniz Research Institute for Environmental Medicine (IUF) Neural Progenitor Cell Migration and Differentiation Assay (NPC2-5) (AID 2284308; active means hit-call score of the fitted dose curve at least 0.9, where 1 is the maximum; inactive means score below 0.9;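 further: count of Hoechst-stained nuclei in migration zone around plated human neural progenitor spheres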). Summed up:
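Human fetal neural progenitor spheres (0.3 mm) plated on poly-D-lysine/laminin in N2 differentiation medium, exposed five days across 7 concentrations with half-medium refresh at day 3. Hoechst-positive nuclei counted in migration area at 120 h, relative to DMSO.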

Experiment [15] can be described thus: VALA_TUBHUV_Agonist_CellCount: Viability Assessment in the VALA Sciences human Umbilical Vein Endothelial Tubule Formation (TUBHUV) Agonism Assay (AID 2284309). Summed up: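 HUVEC co-cultured 1:3 with HDF for 3 days in 10 ng/ml VEGF, then compounds added in VEGF medium for a further 3 days (72 h). Nuclear-stain/CD31 imaging cell count. Positive-direction fit versus 0.1% DMSO vehicle.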

Experiment [16] in a line: VALA_TUBHUV_Antagonist_CellCount: Viability Assessment in the VALA Sciences human Umbilical Vein Endothelial Tubule Formation (TUBHUV) Antagonism Assay (AID 2284310). In a few lines: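 HUVEC co-cultured with HDF (1:3) 3 days in 10 ng/ml VEGF, then 3 days with compounds in VEGF medium. Fixed, nuclear stain and CD31 immunofluorescence, imaged; cell counts fitted versus 0.1% DMSO, loss of signal read as lower viability.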

The nature of experiment [17]: CCTE_Mundy_HCI_Cortical_NOG_NeuronCount: CCTE's Neurite Outgrowth Assay in rat cortical cells for Neuron Count, Mundy Lab (AID 2284236).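 Further: neurons counted by imaging betaIII-tubulin and Hoechst stained cortical cells; cells exposed to compound for about 48 hours before fixation.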 Summed up: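 Read-out: neuron number by high-content imaging of betaIII-tubulin (Alexa Fluor-488) and Hoechst-labelled rat primary cortical cells.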
A short description of experiment [18]: CCTE_Mundy_HCI_Cortical_Synap_Neur_Matur_NeuronCount: CCTE's Synaptogenesis and Neurite Maturation Assay in rat cortical cells for Neuron Count, Mundy Lab (AID 2284242). Summed up: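 Imaging-based neuron count in rat cortical cultures after chemical exposure from DIV 7 to DIV 12, with AraC added at DIV 5. Activity is fitted relative to DMSO.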
A short description of experiment [19]: IUF_NPC5_oligodendrocyte_differentiation_120hr: Leibniz Research Institute for Environmental Medicine (IUF) 120-hour Oligodendrocyte Differentiation Assay (NPC5) (AID 2284304).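 Further: primary human fetal neural progenitor spheres plated to migrate and differentiate; share of O4-positive cells among Hoechst nuclei found by CNN image analysis.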 In a few lines: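 Human fetal neural progenitor spheres (0.3 mm) plated on poly-D-lysine/laminin in N2 differentiation medium and exposed for 120 h at 7 concentrations, with half-medium renewal at day 3. O4-positive cells identified by CNN, expressed as percent of Hoechst nuclei.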

Experiment [20] can be described thus: IUF_NPC4_neurite_area_120hr: Leibniz Research Institute for Environmental Medicine (IUF) 120-hour Neuronal Morphology Assay for Neurite Area (NPC4) (AID 2284305). In a few lines:
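Neurite area is read out as the mean pixel area, excluding nuclei, of skeletonized TUBB3-positive neurons imaged after 120 h. Primary human neural progenitor spheres differentiated on poly-D-lysine/laminin with compound present from day 0. Activity was referenced to DMSO controls.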

Inconclusive results are not listed. The source made the active and inactive calls. How the source made its calls, unless noted: active means hit-call score of the fitted dose curve at least 0.9, where 1 is the maximum; inconclusive means response in the unintended direction; inactive means score below 0.9.

In the case of `CCOc1ccc2c(c1)C(C)=CC(C)(C)N2`, the AC50 in experiment [1] was 50 µM (active). In experiment [2], the outcome was inactive.

For `CC(=O)Oc1ccccc1C(=O)O`, the compound was classed as inactive in [1], in experiment [2], in experiment [3], in experiment [4], in [5] and in [6]. Moreover, the result in experiment [7], in experiment [8], in [9], in [10], in experiment [11] and in experiment [12] was inactive. Moreover, the compound was called inactive in experiment [13] and in experiment [14].

Turning to `O=c1c(O)c(-c2ccc(O)c(O)c2)oc2cc(O)cc(O)c12`, the outcome in experiment [15] was inactive.

For `O=C(O)CCCCC(=O)O`, the compound was classed as inactive in experiment [1] and in experiment [2].

As for `COC(=O)c1ccc(O)cc1`, the result in [1], in experiment [2], in [15] and in [16] was inactive.

In the case of `CCCc1cc(=O)[nH]c(=S)[nH]1`, the result in experiment [1], in experiment [17], in experiment [4], in [18] and in experiment [15] was inactive.

Take `OC[C@@H](O)[C@@H](O)[C@H](O)[C@H](O)CO`: the outcome in experiment [3], in experiment [4], in experiment [18], in experiment [6], in experiment [7] and in experiment [8] was inactive. In addition, the result in experiment [9], in experiment [10], in [11], in experiment [19], in experiment [20] and in [12] was inactive. The result in [13], in experiment [14] and in [15] was inactive.

`Oc1ccc2ccccc2c1N=Nc1ccccc1`: the call in [15] was inactive.

Consider `C[Si]1(C)O[Si](C)(C)O[Si](C)(C)O[Si](C)(C)O1`, for which the outcome in experiment [3], in [4], in experiment [6], in experiment [7], in [8] and in [9] was inactive. The result in [10], in experiment [11], in experiment [19], in experiment [20], in experiment [12] and in experiment [13] was inactive. Also, the call in experiment [14] was inactive.

With `O=c1[nH]cc(F)c(=O)[nH]1`, the compound was classed as inactive in experiment [1], in experiment [2] and in experiment [18]. In [4], the AC50 is 23.8 µM (active).

In the case of `Cc1cc(NC(=O)C(=O)O)cc(C)c1Oc1ccc(O)c2c1CCC2`, the results for the AC50 in [15] and in experiment [16] were 91.7 µM (active) and 81.2 µM (active), respectively.

Turning to `CCCCC(CC)COC(=O)CC(C(=O)OCC(CC)CCCC)S(=O)(=O)O` (centres undefined), in experiment [15], the concentration at half-maximal activity (AC50) is 7.22 µM (active).

What is called AC50 is the concentration at which the activity in the assay is half-maximal.
